For test [1], the target named is Acetylcholinesterase (Homo sapiens) (UniProt P22303). Kind of test: Acetylcholinesterase (AChE) small molecule antagonists: colormetric cell-based qHTS assay (AID 1347395). Also: nearly all actives have a fitted effect of over 30% in size. Also: potency is read from the fitted curve at half-maximal effect. Summed up:
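SH-SY5Y cells, plated overnight at 37 C, were exposed to compounds for 30 min at 37 C and 5% CO2. Acetylthiocholine plus DTNB was then added, and thiocholine from endogenous AChE was quantified colorimetrically after 90 min at 37 C.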
On the technique in general: Quantitative high-throughput screening tests each substance at several concentrations.

The target is the same in test [2]. As to the kind of experiment: Acetylcholinesterase (AChE) small molecule antagonists: enzyme-based qHTS assay (AID 1347397). Also: nearly all actives have a fitted effect of over 55% in size. Also: potency is read from the fitted curve at half-maximal effect. As to conditions: Potency: AChE enzyme activity inhibition; outcome: AChE enzyme activity inhibition. Summed up:
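rhAChE 50 mU/mL (dispensed) + cpd or DMSO, 30 min RT; add DTNB/acetylthiocholine cocktail, 10 min RT; colorimetric thiocholine readout. qHTS, 1536-well format.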

Test [3] shares this target. As to the kind of experiment: Acetylcholinesterase (AChE) small molecule antagonists: fluorescence cell-based qHTS assay (AID 1347398). Also: nearly all actives have a fitted effect of over 50% in size. Also: potency is read from the fitted curve at half-maximal effect. The note with it: Potency: AChE activity; outcome: AChE activity. The gist of the method: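 Read-out is Thiolite Green fluorescence at Ex/Em = 490/520 nm, formed by reaction with thiocholine released when cellular AChE in SH-SY5Y cells hydrolyzes acetylthiocholine. Compounds were preincubated 30 min at 37 C before substrate.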

Test [4] shares this target. Kind of test: Acetylcholinesterase (AChE) small molecule antagonists: enzyme-based qHTS assay with human liver microsomes (AID 1347399). Also: nearly all actives have a fitted effect of over 60% in size. The note with it: Potency: qHTS inhibition; outcome: qHTS inhibition. The gist of the method: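 Recombinant human AChE (50 mU/mL in the enzyme mix) and human liver microsomes (0.25 mg/mL final) were preincubated with compound and NADPH (0.25 mg/mL final) for 30 min at 37 C. Acetylthiocholine/DTNB was then added; thiocholine was read colorimetrically after 10 min at room temperature.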

Values without a mark were called inactive. Records with an inconclusive call do not appear. Active and inactive are the calls of the source. Calls follow the shape of the full dose curve.
% is scaled to controls: 0 for no effect and ±100 for the full control effect.

Acetylcholinesterase (Homo sapiens), sequence (P22303 whole entry, looked up): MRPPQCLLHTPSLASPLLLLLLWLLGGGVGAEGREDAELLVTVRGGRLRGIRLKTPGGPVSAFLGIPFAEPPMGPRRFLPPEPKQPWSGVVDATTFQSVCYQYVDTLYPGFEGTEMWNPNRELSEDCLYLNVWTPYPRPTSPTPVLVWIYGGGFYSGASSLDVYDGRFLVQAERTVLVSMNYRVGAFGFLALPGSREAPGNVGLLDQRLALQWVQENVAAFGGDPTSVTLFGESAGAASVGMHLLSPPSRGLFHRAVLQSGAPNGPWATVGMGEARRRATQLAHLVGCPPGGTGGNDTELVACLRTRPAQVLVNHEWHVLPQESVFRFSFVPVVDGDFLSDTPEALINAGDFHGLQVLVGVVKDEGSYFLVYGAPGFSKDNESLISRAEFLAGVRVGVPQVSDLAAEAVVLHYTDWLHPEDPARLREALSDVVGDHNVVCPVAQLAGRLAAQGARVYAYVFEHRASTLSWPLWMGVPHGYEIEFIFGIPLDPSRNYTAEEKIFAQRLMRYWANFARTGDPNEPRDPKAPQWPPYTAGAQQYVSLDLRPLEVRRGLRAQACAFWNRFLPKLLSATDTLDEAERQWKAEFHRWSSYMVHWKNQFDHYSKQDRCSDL

With `Clc1ccnc(Cl)n1`, the Potency entry in test [1], in test [2], in test [3] and in test [4] was “inactive” each time.

For the compound `CO[Si](C)(OC)c1ccccc1`, the Potency result in test [1], in test [2], in test [3] and in test [4] was “inactive” each time.

In the case of `CC1=C(CC(=O)O)c2cc(F)ccc2/C1=C\c1ccc(S(C)(=O)=O)cc1`, the Potency entry in test [1], in test [2], in test [3] and in test [4] was “inactive” in each case.

In the case of `C[C@H]1O[C@@H](O[C@H]2CC[C@@]3(C)[C@H](CC[C@@H]4[C@@H]3C[C@@H](O)[C@]3(C)[C@@H](C5=CC(=O)OC5)CC[C@]43O)C2)C[C@H](O)[C@@H]1O[C@H]1C[C@H](O)[C@H](O[C@H]2C[C@H](O)[C@H](O[C@@H]3O[C@H](CO)[C@@H](O)[C@H](O)[C@H]3O)[C@@H](C)O2)[C@@H](C)O1`, the Potency result in test [1], in test [2], in test [3] and in test [4] was “inactive” each time.

Regarding `Nc1ccc(NCCO)c([N+](=O)[O-])c1`, the Potency in test [1] is 35.6 µM (active); in test [2], 71 µM (active); in test [3] it was 35.6 µM (active). For the same compound, the Potency result in test [4] was “inactive”.

As for `CCCCCCC#CC(=O)OC`, the Potency result in test [1], in test [2], in test [3] and in test [4] was “inactive” in each case.

Take `CC(=O)c1ccc[nH]1`: the Potency entry in test [1], in test [2], in test [3] and in test [4] was “inactive” in each case.

As for `FC(F)(F)c1ccc(Cl)cc1Cl`, the Potency entry in test [1], in test [2], in test [3] and in test [4] was “inactive” throughout.

`OC(CCN1CCCCC1)(c1ccccc1)C1CC2C=CC1C2` (configuration not stated): the Potency result in test [1], in test [2], in test [3] and in test [4] was “inactive” in each case.

On to `CCCC(CC)CCCCCCCN` (configuration not stated), for which the Potency result in test [1], in test [2], in test [3] and in test [4] was “inactive” throughout.

As to `CCCCOCC`, the Potency result in test [1], in test [2], in test [3] and in test [4] was “inactive” in each case.

For the compound `O=C(O)Cc1sc(-c2ccccc2)nc1-c1ccc(Cl)cc1`, the Potency entry in test [1], in test [2], in test [3] and in test [4] was “inactive” each time.

Turning to `Nc1nc(-c2ccccc2)cs1`, the Potency entry in test [1], in test [2], in test [3] and in test [4] was “inactive” in each case.

Take `CC/C=C\C/C=C\C/C=C\CCCCCCCC(=O)OC`: the Potency entry in test [1], in test [2], in test [3] and in test [4] was “inactive” each time.

In the case of `C/C=C/C(=O)C1=C(C)C=CCC1(C)C`, the Potency result in test [1], in test [2], in test [3] and in test [4] was “inactive” throughout.

As to `CC(C)CCCCCCOC(=O)CCCCC(=O)OCCCCCCC(C)C`, the Potency entry in test [1], in test [2], in test [3] and in test [4] was “inactive” in each case.

For `O=[N+]([O-])c1ccc(Nc2ccc(Nc3ccccc3)c(S(=O)(=O)O)c2)c([N+](=O)[O-])c1`, the Potency entry in test [1], in test [2], in test [3] and in test [4] was “inactive” throughout.

For the compound `C[C@@H](O)[C@H](N)C(=O)O`, the activity, negative = inhibition in test [1] was 2.29% [at 23.6 µM]. For the same compound, the activity change, negative = inhibition in test [2] is 0.985% [at 23.6 µM]; in test [3], 4.69% [at 23.8 µM]; in test [4], -2.85% [at 23.6 µM].

On to `C=CCn1c(=O)n(CC=C)c(=O)n(CC=C)c1=O`, for which the Potency result in test [1], in test [2], in test [3] and in test [4] was “inactive” throughout.

With `CC(=O)S[C@H](C(=O)N[C@H]1Cc2ccccc2[C@H]2CCC[C@@H](C(=O)O)N2C1=O)C(C)C`, the Potency result in test [1], in test [2], in test [3] and in test [4] was “inactive” throughout.

On to `CCCCC1=NC2(CCCC2)C(=O)N1Cc1ccc(-c2ccccc2-c2nn[nH]n2)cc1`, for which the Potency entry in test [1], in test [2], in test [3] and in test [4] was “inactive” each time.

With `CC1C2CC(CC2C2CCCC(O)C2)C1(C)C` (configuration not stated), the Potency result in test [1], in test [2], in test [3] and in test [4] was “inactive” throughout.

On to `CC(C(=O)O)c1ccc2c(c1)[nH]c1ccc(Cl)cc12` (configuration not stated), for which the Potency entry in test [1], in test [2], in test [3] and in test [4] was “inactive” each time.
